Data: PubChem BioAssay (Tox21)
Results filed as inconclusive are left out. Calls of active or inactive are those of the source. Calls follow the shape of the dose curve; as a rule, active = well fitted activation curve with a large enough effect; inconclusive = small, poorly fitted or top-dose-only effect; inactive = flat fitted curve, though single readings scatter.

Assay: qHTS assay to identify small molecule phospholipidosis (PLD) inducers (AID 1259344)
Settings: HepG2 phospholipidosis, LipidTOX Red imaging, 24 h; series mostly up to 38.3 µM; PLD induction: at the top concentration
Description: National Center for Advancing Translational Sciences [NCATS]
Drug-induced Phospholipidosis (PLD) caused by cationic amphiphilic drugs is characterized by the appearance of unicentric or multicentric-lamellar bodies when viewed under electron microscope. Electron microscopy is the gold standard method for PLD detection, however, this method is time-consuming and labor intensive, making it unsuitable for evaluating a large set of compounds. A cell-based phospholipidosis assay has been developed using the LipidTox reagent in HepG2 cells and miniaturized into a 1536-well plate format. Drug induced phospholipid accumulation is stained with the LipidTox dyes in red color which then is determined using an automated high content screening system.
HepG2 cells are dispensed at 900 cells/3 uL/well into Collagen I-coated 1536-well black-wall/clear-bottom assay plates (Greiner Bio-One, Monroe, NC) using the Multidrop Combi 8 channel dispenser (Thermo Fisher, Waltham, MA, USA). The assay plates are incubated at 37 C for 4 hours to allow the cell attachment. 3 uL of 1:500 LipidTOX Red dye is added using the dispenser, and then 23 nL compounds are added via a Wako Pintool station (Wako Automation, San Diego, CA). Amiodarone, a known PLD inducer, was used as a positive control and DMSO was used as a negative control. The assay plates were then incubated at 37 C for 24 hours.
For fixations, 4 uL of 8% paraformaldehyde fixative solution containing 10 ug/mL Hoechst 33342 in Dulbecco's phosphate-buffered saline (DPBS) is added using a Kalypsys washer/dispenser (Kalypsys, San Diego, CA, USA). After incubation at room temperature for 30 min, the assay plates are washed once with DPBS using a Kalypsys washer/dispenser. The assay plates are then sealed and stored at 4 C before imaging. The fluorescence intensities (595 nm excitation, 615 nm emission for LipidTOX; 352 nm excitation, 461 nm emission for Hoechst 33342) are measured using an ImageXpress Micro Widefield High Content Screening System (Molecular Devices, Sunnyvale, CA, USA) with a 20x Plan Fluor objective. Images are acquired for one site in each well and analyzed with the MetaXpress software (Molecular Devices) using the Transfluor module. Several algorithmic outputs, such as pit count per well, pit count per cell, pit integrated intensity per well, and pit integrated intensity per cell, are used for quantitative image analysis for PLD.
% is scaled to controls: 0 for no effect and ±100 for the full control effect; potency is read from the fitted curve at half-maximal effect.

Row | SMILES | PLD induction | Potency
1 | COC(=O)[C@@H]1[C@H]2CC[C@@H](C[C@H]1OC(=O)c1ccccc1)N2C | -0.307% (inactive) | 
2 | Nc1ccc([N+](=O)[O-])cc1 | 9.27% [at 78.4 µM] (inactive) | 
3 | CCCCCCCCCC(=O)O[C@H]1CC[C@H]2[C@@H]3CCC4=CC(=O)CC[C@]4(C)[C@H]3CC[C@]12C | 14.5% (inactive) | 
4 | CC1(C)S[C@@H]2[C@H](N)C(=O)N2[C@H]1C(=O)O | -0.0883% [at 15.5 µM] (inactive) | 
5 | CC(=O)Oc1ccc2c3c1O[C@H]1[C@@H](OC(C)=O)C=C[C@H]4[C@@H](C2)N(C)CC[C@@]341 |  | inactive
6 | COC(=O)[C@H]1[C@@H](OC(=O)c2ccccc2)C[C@@H]2CC[C@H]1N2C | 1.68% [at 78.4 µM] (inactive) | 
7 | C[C@]12CC[C@H](O)C[C@H]1CC[C@@H]1[C@@H]2CC[C@]2(C)[C@@H](c3ccc(=O)oc3)C[C@H]3O[C@]132 | 11.2% (inactive) | 
8 | CCCCCN(C)CCC(O)(P(=O)(O)O)P(=O)(O)O | 1.04% (inactive) | 
9 | Oc1cccc[c]1[Hg][Cl] | -1.47% (inactive) | 
10 | O=P1(N(CCCl)CCCl)NC(OO)CCO1 (stereo not given) | -0.967% (inactive) | 
11 | CCOC(=O)C1(c2ccccc2)CCCN(C)CC1 (stereo not given) | -0.0748% (inactive) | 
12 | CC(=O)O[C@H]1C[C@H](O[C@H]2[C@@H](O)C[C@H](O[C@H]3[C@@H](O)C[C@H](OC4CC[C@@]5(C)[C@H](CC[C@@H]6[C@@H]5CC[C@]5(C)[C@@H](C7=CC(=O)OC7)CC[C@]65O)C4)O[C@@H]3C)O[C@@H]2C)O[C@H](C)[C@H]1O[C@@H]1O[C@H](CO)[C@@H](O)[C@H](O)[C@H]1O (stereo not given in full) | 19.5% (inactive) | 
13 | CCCCCc1cc(O)c2c(c1)OC(C)(C)[C@@H]1CCC(C)=C[C@@H]21 | 5.51% (inactive) | 
14 | CNC1(c2ccccc2Cl)CCCCC1=O (stereo not given) |  | inactive
15 | CCc1cc(OC)c(C[C@@H](C)N)cc1OC | 5.32% [at 15.5 µM] (inactive) | 
16 | CC1(C)[C@H](C=C(Cl)Cl)[C@H]1C(=O)OCc1c(F)c(F)cc(F)c1F | -0.863% (inactive) | 
17 | O=C(O)/C=C\C(=O)O | 0.499% (inactive) | 
18 | NC(=O)CN1CC(O)CC1=O (stereo not given) | -0.206% (inactive) | 
19 | Clc1ccc(C(Cn2ccnc2)OCc2csc3c(Cl)cccc23)c(Cl)c1 (stereo not given) | -0.14% [at 15.5 µM] (inactive) | 
20 | CCCC(C)C1(CC)C(=O)NC(=O)NC1=O (stereo not given) | -0.423% (inactive) | 

Row | SMILES | PLD induction | Potency
21 | C=C[C@H]1CN2CC[C@H]1C[C@@H]2[C@@H](O)c1ccnc2ccccc12 | 4.18% (inactive) | 
22 | CCC1(c2ccccc2)C(=O)NC(=O)N(C(=O)c2ccccc2)C1=O (stereo not given) | 0.824% (inactive) | 
23 | CNC(C)CC1CCCCC1 (stereo not given) | -3.31% (inactive) | 
24 | CCCCC[C@@H](O)C1C(=O)OC(C)[C@H](O)/C=C/C=C/C=C/C=C/C=C(\C)C(O)C(O)C(O)C[C@H](O)C[C@H](O)C[C@H](O)C[C@H](O)C[C@@H]1O (stereo not given in full) |  | inactive
25 | CC(=O)OCC(=O)[C@H]1CC[C@H]2[C@@H]3CC[C@H]4C[C@H](O)CC[C@]4(C)[C@H]3C(=O)C[C@]12C | 4.93% [at 15.5 µM] (inactive) | 
26 | Cc1cccc(C(C)c2cnc[nH]2)c1C (stereo not given) | 0.182% (inactive) | 
27 | CCCCCc1cc(O)c2c(c1)OC(C)(C)c1ccc(C)cc1-2 | 0.298% (inactive) | 
28 | Cc1nnc2n1-c1ccc(Cl)cc1C(c1ccccc1)=NC2 | -0.385% (inactive) | 
29 | CN(C)[C@H](Cc1ccccc1)c1ccccc1 | 0.794% (inactive) | 
30 | C[C@@H]1[C@@H]2Cc3ccc(O)cc3[C@@]1(C)CCN2CC1CC1 | 5.17% [at 7.66 µM] (inactive) | 
31 | CC(C)NC(C)Cc1ccc(I)cc1 (stereo not given) | 19.6% (inactive) | 
32 | C[C@]12CCC(=O)C=C1C=C[C@@H]1[C@@H]2CC[C@@]2(C)[C@H]1CC[C@@]2(O)CCC(=O)O | 3.06% [at 15.5 µM] (inactive) | 
33 | CCNC1(c2cccs2)CCCCC1=O (stereo not given) | -1.58% [at 15.5 µM] (inactive) | 
34 | COc1ccc2c3c1O[C@H]1C(=O)CC[C@H]4[C@@H](C2)N(C)CC[C@]314 | 0.146% (inactive) | 
35 | O.O.O.O=C([O-])C(O)C(O)C(=O)[O-].O=C([O-])C(O)C(O)C(=O)[O-].[K+].[K+].[Sb].[Sb] (stereo not given) | -3.46% (inactive) | 
36 | COc1ccc(C(c2ccc(OC)cc2)C(Cl)(Cl)Cl)cc1 |  | 31.6 µM (active)
37 | CC(C)(O)[C@@H]1[C@H]2OC(=O)[C@@H]1[C@]1(O)C[C@H]3O[C@]34C(=O)O[C@H]2[C@]14C |  | inactive
38 | COC(=O)[C@]12CCC(C)(C)C[C@H]1[C@H]1C(=O)C=C3[C@@]4(C)C=C(C#N)C(=O)C(C)(C)[C@@H]4CC[C@@]3(C)[C@]1(C)CC2 | -2.77% (inactive) | 
39 | CC(C)C[C@H](CN)CC(=O)O | 0.886% (inactive) | 
40 | CC[N+](C)(CC)CCOC(=O)C(O)(c1ccccc1)c1ccccc1 | -0.612% (inactive) | 
